# Source: PubChem BioAssay (Broad Institute)
# This is one part of a sample in which hits are shown more often than they occur.
# Shh pathway inh: blocks Sonic Hedgehog signaling; AID 2313; Shh-LIGHT2 Gli-luciferase reporter, 30 h; inhibition, % (concentration not given with the values); 22,000 compounds, 2.1% hits;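 active means mean inhibition across valid replicates above about 65%, limit read from the data; inconclusive means mean under the limit, yet half or more replicates past it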;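 further: pathway switched on by Shh-conditioned medium diluted 1 in 25 in low serum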
# MITF inh: inhibitors of MITF. TRPM1 promoter luciferase, luminescence, 24 h. inhibition, % (no concentration beside the values). 37,000 compounds, 0.28% hits. AID 2240; in the data active means inhibition above about 85%; inconclusive means no clear call, values can overlap the other calls; inactive means below about 68%;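 further: human melanocyte line stably carrying TRPM1 promoter luciferase reporter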
# BJeLR viability: lowers viability of BJeLR cells; viability loss activity score, % (test concentration not listed); BJeLR fibroblasts viability, CellTiterGlo ATP luminescence, 48 h; HRASV12, hTERT and SV40 LT/ST transformed; 30,000 compounds, 0.64% hits; in the data active means viability loss activity score above about 50%; inconclusive means no clear call, values can overlap the other calls; inactive means below about 35%;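 further: higher score means fewer live cells and less ATP luminescence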
# An asterisk follows results filed as active; u = inconclusive; x = no result shown.
SMILES,Shh pathway inh,MITF inh,BJeLR viability
C[C@@H]1CN([C@H](C)CO)C(=O)Cc2cc(NC(=O)Nc3ccc(C(F)(F)F)cc3)ccc2O[C@H]1CN(C)Cc1ccc(Cl)c(Cl)c1,-15,-1,x
CSc1ccc(-c2nc3ccc(C)cn3c2NC2CCCCC2)cc1,x,x,1
C[C@@H]1C[C@H]2[C@@H]3CCC4=CC(=O)C=C[C@]4(C)[C@@]3(F)[C@@H](O)C[C@]2(C)[C@@]1(O)C(=O)CO,18,-32,-7
C[C@H]1CN([C@@H](C)CO)C(=O)c2cccc(NS(=O)(=O)c3ccc(F)cc3)c2O[C@H]1CN(C)Cc1ccc(Cl)c(Cl)c1,6,-11,-2
Cc1oc2c(c1C(=O)NCc1ccccc1)C(=O)c1ccccc1C2=O,93*,58,18
CCn1c2c(c3cc(Br)ccc31)CCCC2=O,8,-8,0
O=S(=O)(NCCNC/C=C/c1ccc(Br)cc1)c1cccc2cnccc12,81*,26,4
CCSc1nccc(-c2ccc3c(c2)CCC(C)(C)O3)n1,78*,46,2
CC1CCN(C(=O)CSc2c3c(nc4ccccc24)CCCC3)CC1,x,x,0
CC(C)Cn1cc(C(=O)NCc2ccco2)c2c3ccccc3n(C)c2c1=O,x,x,0
CCC(Sc1nnc(C)n2c1cc1oc(C)cc12)C(=O)Nc1cccc(OC)c1 (configuration not stated),x,x,-4
O=C(CSC1CC(=O)N(c2ccc(Cl)cc2)C1=O)Nc1ccc(Cl)cc1 (configuration not stated),x,-7,x
C[C@@H]1CCCCO[C@H](CN(C)Cc2ccc(C(F)(F)F)cc2)[C@@H](C)CN([C@H](C)CO)C(=O)c2cc(NC(=O)C3CCCCC3)ccc2O1,66*,20,x
Cc1cc(C(C)(C)C)c(O)c(C(C)(C)C)c1,-5,-14,-3
CC(C)S(=O)(=O)c1csc(NC(=O)N2CCCCC2)c1Cl,-29,0,2
CN(CC(=O)NCc1ccccc1)S(=O)(=O)c1ccc2c(c1)c(=O)n(C)c(=O)n2C,x,x,-1
O=C1C=CC(=O)c2c(O)c(Cl)c(Cl)c(O)c21,44,60,54*
COc1cc2c(c(N)c1OC)C(=O)/C(=C/c1cc(C)c(O)c(C)c1)C2,84*,-1,22
Cc1ccc(-n2nc3c(c2NC(=O)/C=C\c2ccccc2)CSC3)cc1,x,x,0
COc1ccccc1CNC(=S)N(C)C,x,x,-1
CC(=O)OC1COC(OC2C(O)C(C)OC(OC3C(OC4CCC5(C)C(CCC6(C)C5CC=C5C7CC(C)(C)CCC7(C(=O)O)CCC56C)C4(C)CO)OCC(O)C3O)C2O)C(O)C1OC(C)=O (configuration not stated),98*,39,5
C=CCn1c(SCC(=O)O)nnc1-c1ccncc1,x,-11,x
C[C@H]1CC[C@@H]2[C@@H](C(=O)c3c(O)c([C@]4(O)CC[C@@H](O)[C@H]5O[C@H]54)c[nH]c3=O)[C@@H](C)C=C[C@H]2C1,96*,74,54*
COc1ccccc1C1CCN(S(=O)(=O)c2ccc(-c3csc(C)n3)s2)CC1,x,x,5
C=C1C(=O)O[C@H]2CC(C)C3CC[C@@]4(C)O[C@@]34CC12 (some centres not stated),-16,x,x
SMILES,Shh pathway inh,MITF inh,BJeLR viability
CN(C(=O)c1cc2c(=O)oc3ccccc3c2s1)c1ccccc1Cl,x,x,-1
Cc1noc(C)c1NC(=O)N(C)C[C@@H]1Oc2ccc(NC(=O)CCN3CCOCC3)cc2CC(=O)N([C@H](C)CO)C[C@H]1C,-8,1,x
CCN1CCN(CCNC(=O)Nc2ccc(Cl)cc2)CC1,x,x,2
CC(C)Cc1ccc(S(=O)(=O)N2c3ccccc3CC2C)cc1 (configuration not stated),x,x,-5
COc1ccc(-n2c(N)c(-c3nc4ccccc4s3)c3nc(C#N)c(C#N)nc32)cc1,x,x,-1
Cc1ccc(C(=O)NCC2OCCc3ccccc32)cc1 (configuration not stated),x,x,2
O=C1c2c(O)cc(O)cc2O[C@@H](c2ccc(O)cc2)[C@H]1[C@@H]1C(=O)c2c(O)cc(O)cc2O[C@H]1c1ccc(O)cc1,72*,-5,6
COc1ccc(C[C@H](N)C(=O)N[C@H]2[C@@H](O)[C@H](n3cnc4c(N(C)C)ncnc43)O[C@@H]2CO)cc1,85*,102*,4
CCOC(=O)c1cc(-c2ccccc2)sc1NC(=S)Nc1cnccn1,x,-9,x
C=C(C)C(=O)O[C@H]1[C@H]2C(=C)C(=O)O[C@@H]2C[C@@H](C)[C@@H]2O[C@@H]2C(=O)[C@](C)(O)[C@@H]1OC(=O)C(=C)C,100*,41,80*
Cc1ccc(NS(=O)(=O)c2ccc3[nH]c(=O)sc3c2)cc1F,x,x,6
COc1ccc(C2(CNC(=O)C(c3ccccc3)c3ccccc3)CCOCC2)cc1,x,x,-5
Cc1ccc(Nc2nc(N)nc(CN3CCC(Cc4ccccc4)CC3)n2)cc1,x,x,5
C=C1C(=O)O[C@H]2C1CCC(C)=C1C(=O)C=C(C)[C@@]12O (some centres not stated),7,10,-4
COc1ccc(C2=Nc3ccccc3SC(c3ccccc3)C2)cc1 (configuration not stated),80*,-3,-4
C[C@@H]1CN([C@@H](C)CO)C(=O)c2cc(NC(=O)Nc3ccc(C(F)(F)F)cc3)ccc2O[C@@H]1CN(C)Cc1ccc(C(F)(F)F)cc1,18,101*,5
C[C@H]1CN([C@@H](C)CO)C(=O)c2cccc(NC(=O)Nc3ccccc3)c2O[C@@H]1CN(C)Cc1ccc(C(F)(F)F)cc1,5,41,-3
CCCc1c(-c2ccccc2)nc2sc3c(c2c1N)CCCCC3,x,x,7
C[C@@H]1O[C@@H](O[C@H]2[C@@H]3C=CO[C@@H](O[C@@H]4O[C@H](CO)[C@@H](O)[C@H](O)[C@H]4O)[C@@H]3[C@@]3(CO)O[C@@H]23)[C@H](OC(=O)/C=C/c2ccc(O)cc2)[C@H](O)[C@H]1O,65*,x,x
O=S(=O)(Nc1nc2ccccc2nc1NCCc1ccccc1)c1ccc(Cl)cc1,78*,47,7
CC(=O)OCC(=O)[C@@]1(O)[C@H](C)C[C@H]2[C@@H]3CCC4=CC(=O)C=C[C@]4(C)[C@@]3(F)[C@@H](O)C[C@@]21C,82*,-47,-16
C[C@@H]1CC[C@]2(C(=O)O)CC[C@]3(C)C(=CCC4[C@@]5(C)CC[C@@H](O)[C@](C)(C(=O)O)C5CC[C@]43C)C2[C@H]1C (some centres not stated),-8,-1,x
Cc1noc(C)c1S(=O)(=O)N(C)C[C@H]1Oc2ccc(NC(=O)C3CC3)cc2CC(=O)N([C@H](C)CO)C[C@H]1C,-13,2,x
CNCCNS(=O)(=O)c1cccc2cnccc12,-23,-29,4
C=C(C)C(=O)O[C@H]1C[C@@]2(C)OC(=CC2=O)/C(COC(C)=O)=C\[C@H]2OC(=O)C(=C)C12 (some centres not stated),u,34,61*
O=C(NCCc1ccccc1)N1c2ccccc2Sc2ccccc21,92*,43,0
